# Assay results reported in PubChem BioAssay AID504332 (National Center for Advancing Translational Sciences (NCATS), 2011).
# Screen size: about 350,000 compounds; about 31,000 (8.9%) were called active. Where a call stands in place of a potency, no number is given. Not shown: some 15% with an inconclusive outcome. This excerpt belongs to a sample that is enriched for actives. A number with no mark means an inactive call. Calls follow the shape of the dose curve; as a rule, active = well fitted inhibition curve with a large enough effect; inconclusive = small, poorly fitted or top-dose-only effect; inactive = no such curve, though single readings can be large or run the other way.
# Biological target: Histone-lysine N-methyltransferase EHMT2 (Homo sapiens) (UniProt Q96KQ7)
# Sequence (Q96KQ7 913-1193 limits assumed): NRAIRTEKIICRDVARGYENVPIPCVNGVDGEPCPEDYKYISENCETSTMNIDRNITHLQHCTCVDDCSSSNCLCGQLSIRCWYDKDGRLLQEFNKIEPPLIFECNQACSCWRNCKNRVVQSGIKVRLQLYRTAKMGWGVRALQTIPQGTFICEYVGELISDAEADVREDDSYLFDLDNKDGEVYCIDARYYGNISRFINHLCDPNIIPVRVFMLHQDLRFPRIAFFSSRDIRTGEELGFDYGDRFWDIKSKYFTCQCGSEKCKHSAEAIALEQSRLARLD
# Test: qHTS Assay for Inhibitors of Histone Lysine Methyltransferase G9a; also: nearly all actives have a fitted effect of over 75% in size
# Settings: G9a H3K9 monomethylation, AlphaScreen, 2 h; series mostly up to 59 µM
# Description: Methylated lysines, on the N-terminal tails of histone proteins serve as epigenetic markers to recruit factors that can then modify local chromatin structure to lead to functional consequences. G9a and other members of the SUV39 family of the SET domain-containing superfamily of histone lysine methyltransferases (HMT) have been identified to specifically methylate Lys9 of histone H3 (H3K9). G9a catalyzes the mono- and di-methylation of H3K9 in mammalian euchromatic regions, where the resulting H3K9me2 is indicative of transcriptional repression. […] The inhibition of G9a will result in transcriptional activation and work synergistically with DNA methyltransferase and histone deacetylase inhibitors, to kill cancer cells. This qHTS assay for identification of G9a inhibitors is a chemiluminescence based AlphaScreen (PerkinElmer). Methylation of biotinylated-histone peptide is measured through specific antibody-based detection, in conjunction with streptavidin-coated donor and anti-IgG antibody-coated acceptor beads. The method is particularly well suited for detection of inhibitors acting by the desired histone peptide competitive mechanism and is applicable to testing other HMTs. Although AlphaScreen has significant advantages with its utility in a variety of epigenetic target assays, the primary screening data provided in this deposition should be used with caution due to the prevalence of screening artifacts. An AlphaScreen counterscreen is highly recommended to be run against any putative actives to eliminate non specific artifacts. Alternatively, one can use other AlphaScreen assays in PubChem to filter out promiscuous hits. Quinn et al. A chemiluminescence-based method for identification of histone lysine methyltransferase inhibitors. Mol Biosyst 6(5): 782-8. 2010. PMID: 20567762 [2] Baell,Holloway. New substructure filters for removal of pan assay interference compounds (PAINS) from screening libraries and for their exclusion in bioassays. J Med Chem. 53(7):2719-40. 2010. PMID: 20131845 NIH Molecular Libraries Probe Production Network [MLPCN] NIH Chemical Genomics Center [NCGC] Structural Genomics Consortium (SGC) NIH Grant: 5U54 MH084681-02
# To each well of a 1,536w plate, 2ul of HMT enzyme (final 20nM) were added, using a nanoliter dispenser. The G9a- and GLP-inhibitor BIX-01294 (CID: 25150857) are used as an intraplate control, with a 16-point titration in duplicate. A Kalypsys pin-tool transferred 23nl of library compound solution in DMSO to each well. Following a 15 min incubation of enzyme with compounds at room temperature, 1ul mixture of b-H3K9 peptide substrate (final 500nM) and SAM cofactor (final 20uM) were added. Reactions were allowed to proceed at room temperature for 2 hours. Methylated b-H3K9 peptide product was detected with 0.5 ug/mL rabbit polyclonal anti-monomethyl histone H3K9 antibody (Abcam Inc., Cambridge, MA) and 20 ug/mL each streptavidin-coated donor and anti-rabbit IgG acceptor AlphaScreen beads. Antibody and beads were added in a 1ul dispense, for a final volume of 4ul, and plates were incubated, protected from the light, for 10 min at room temperature. Microplates were then read on an EnVision multilabel plate reader using the 1,536 plate HTS AlphaScreen aperture (excitation time 80 ms, measurement time 240 ms).
# Potency is read from the fitted curve at half-maximal effect.
Compound,"activity, negative = inhibition",Potency
Cc1nn(Cc2ccccc2)c(C)c1C(=O)NCCCN1CCCC1=O,10.5% [at 12.7 µM],–
Cc1ccc(CN2CCCn3nc(C(=O)NCc4ccccc4Cl)cc3C2=O)cc1,–,inactive
CCOCCn1ccc2c(OCC(=O)NCc3ccc(C)cc3)cccc2c1=O,–,inactive
O=C(NNC(=O)c1ccc(-n2cncn2)c([N+](=O)[O-])c1)c1ccccc1,14.9% [at 12.7 µM],–
O=C(CSc1ncc(S(=O)(=O)c2ccc(Br)cc2)c(=O)[nH]1)Nc1ccc2c(c1)OCCO2,–,inactive
CC1CCCC(NC(=O)COC(=O)[C@@H]2CC(O)CN2S(=O)(=O)c2ccc3c(c2)OCCO3)C1C (some centres not stated),–,inactive
COc1cccc(Cn2c(CNS(=O)(=O)c3ccc(Cl)s3)nc3cccnc32)c1,–,inactive
S=C(c1ccc(-c2ccccc2)o1)N1CCCCC1,–,inactive
CC(=O)c1c(C)[nH]c(C(=O)OCC(=O)Nc2c(C)cccc2C)c1C,-11.6% [at 12.7 µM],–
Cc1ccc(NC(=O)c2csc3c2CCCC3)cc1,1.14% [at 102 µM],–
O=C(CSc1ncccn1)NCCc1ccccc1,–,inactive
Cc1cccc(N2CCN(C(=O)c3oc(=O)c4ccccc4c3-c3ccccc3)CC2)c1C,–,inactive
Cc1ccc(-c2noc(C3CCCN(C(=O)c4cccc(Cl)c4)C3)n2)o1 (configuration not stated),–,39.8 µM (active)
CCN(CC(=O)NCc1ccc(Cl)cc1)C(=O)c1c(C)noc1C,-126% [at 12.7 µM],–
Cc1ccccc1C(=O)Nc1cc(C)c(O)c(-c2nc3ccccc3o2)c1,–,inactive
CC1=C(C(=O)Nc2ccccc2Cl)C(c2cccs2)n2ncnc2N1 (configuration not stated),–,inactive
COc1cc(OC)c(NC(=O)Cc2ccc(-n3c(C)nc4cccnc43)cc2)cc1Cl,–,inactive
CN(c1ccccc1)S(=O)(=O)c1cccc(NC(=O)Cc2ccc(Cl)cc2)c1,-10.8% [at 12.7 µM],–
O=C(COc1ccc(Cl)cc1)NCc1nnc(SCC(=O)NCC2CCCO2)o1 (configuration not stated),–,inactive
O=C(NCC#CCSc1nnc(-c2cccc3ccccc23)o1)c1cccs1,–,3.16 µM (active)
C[C@]1(C(=O)NCCc2c[nH]c3ccccc23)C=C[C@@H](Cc2ccccc2)N1C(=O)c1ccccc1,–,50.1 µM (active)
CC(OC(=O)CN1C(=O)COc2ccccc21)C(=O)NCc1ccc(F)cc1 (configuration not stated),–,inactive
COC(=O)C1(C)NC(c2ccc(F)cc2)C2C(=O)N(c3ccccc3)C(=O)C21 (configuration not stated),–,inactive
COc1ccc(S(=O)(=O)NCCSc2nnnn2-c2ccccc2)cc1,–,inactive

Compound,"activity, negative = inhibition",Potency
CCSc1ncc(Cl)c(C(=O)Nc2cc(C)ccc2C)n1,–,inactive
Cc1cc(C)n(CCNS(=O)(=O)c2ccc(Cl)cc2)n1,-7.54% [at 0.501 µM],–
Cc1cccc(Nc2cc(C)nc(-n3nc(C)cc3C)n2)c1,–,inactive
O=C1CC2(CCN(C(=O)COc3ccc(F)cc3)CC2)Oc2ccccc21,–,inactive
C=CCN1C(=O)C(Cc2cccc(Cl)c2)S/C1=N/N=C/c1ccco1 (configuration not stated),–,10 µM (active)
CC(=O)N1CCN(CC(c2ccccc2)c2ccccc2)CC1,-30.3% [at 102 µM],–
CCOCCn1[nH]c2ccccc2c1=O,-9.31% [at 2.33 µM],–
CCOC(=O)c1ccccc1NC(=O)CCc1c(C)nc2c(c1C)c(=O)n(C)c(=O)n2C,–,inactive
CN(Cc1cccc2ncccc12)C(=O)CC1C(=O)NCCN1Cc1ccc(F)cc1 (configuration not stated),–,44.7 µM (active)
CCOc1ccccc1NC(=O)C1CCC(CNc2c(N3CCOCC3)c(=O)c2=O)CC1 (configuration not stated),–,inactive
CC(C)(C)c1ccc(C(=O)NCCC(=O)NCc2ccco2)cc1,–,44.7 µM (active)
Cc1ccc(C)c2sc(NC(=O)c3ccc(S(=O)(=O)N4CCCC4)cc3)nc12,–,inactive
O=c1c2cc(Br)ccc2nc(-c2cccc(Cl)c2)n1O,–,inactive
O=C(C1CCCN(S(=O)(=O)c2ccc([N+](=O)[O-])cc2)C1)N1CCCCC1 (configuration not stated),–,inactive
O=C(CN1C(=O)C2C3C=CC(C3)C2C1=O)Nc1nc(-c2ccccn2)cs1 (configuration not stated),–,39.8 µM (active)
Cc1ccc(S(=O)(=O)N2CCN(C(=O)c3ccccc3-c3nc4ccccc4s3)CC2)c(C)c1,–,inactive
COc1cc(Cl)c(NC(=O)CC(C)S(=O)(=O)c2cc3c(cc2C)NC(=O)CO3)c(OC)c1 (configuration not stated),–,inactive
COc1cccc(-n2c(N)cc(=O)nc2SCC(=O)Nc2cc(C)on2)c1,–,inactive
CCOc1ccc(CNC(=O)c2ccc3c(c2)nnn3C2CCCC2)cc1,–,inactive
Cc1cccc(C(=O)Nc2ccc(-c3nc4ncccc4o3)cc2C)c1,–,inactive
COc1ccc(-n2cnc3cc(C(=O)NC4CCCC4)ccc32)cc1,–,inactive
COc1ccc(NC(=O)Cn2c(=O)cc(C)c3c(C)nn(-c4cccc(Cl)c4C)c32)cc1OC,–,inactive
COCCNC(=O)c1ccc2nc(Cc3ccc(OC)c(OC)c3)oc2c1,–,inactive
